According to PubChem BioAssay AID1159580 (chemical genetic matrix, 2015):
Out of some 5,500 compounds screened, about 2,000 (36%) were called active. Another 18% or so got no clear call; they are omitted. No stated cut-off is given here; in the data, active means normalized growth mostly below about 0.91 (no sharp cut-off); inconclusive means no clear call, values can overlap the other calls; inactive means mostly above about 0.92. The list shows a part of the results.

Experiment: chemical genetic growth profiling, strain panel (AID 1159580);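 further: tested at 20 µM; growth read once vehicle control cultures reached saturation at 30 °C; 1 = growth at the plate median or of vehicle wells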
Settings: growth OD
[1] = S. cerevisiae deletion strains, locus YAL013W, strain DEP1, stronger effect = lower value
[2] = S. cerevisiae deletion strains, locus YDR150W, strain NUM1, stronger effect = lower value
[3] = S. cerevisiae deletion strains, locus YNL153C, strain GIM3, stronger effect = lower value
[4] = S. cerevisiae deletion strains, locus YNL322C, strain KRE1, stronger effect = lower value
[5] = S. cerevisiae deletion strains, locus YBR229C, strain ROT2, stronger effect = lower value
[6] = S. cerevisiae deletion strains, locus YDL101C, strain DUN1, stronger effect = lower value
[7] = S. cerevisiae deletion strains, locus YDL134C, strain PPH21, stronger effect = lower value
[8] = S. cerevisiae deletion strains, locus YEL061C, strain CIN8, stronger effect = lower value
[9] = S. cerevisiae deletion strains, locus YGR078C, strain PAC10, stronger effect = lower value
[10] = S. cerevisiae deletion strains, locus YHR030C, strain SLT2, stronger effect = lower value
[11] = S. cerevisiae deletion strains, locus YHR087W, strain rtc3, stronger effect = lower value
[12] = S. cerevisiae deletion strains, locus YJR043C, strain POL32, stronger effect = lower value
[13] = S. cerevisiae deletion strains, locus YJR075W, strain HOC1, stronger effect = lower value
[14] = S. cerevisiae deletion strains, locus YLR039C, strain RIC1, stronger effect = lower value
[15] = S. cerevisiae deletion strains, locus YLR058C, strain SHM2 (second series), stronger effect = lower value
[16] = S. cerevisiae deletion strains, locus YLR085C, strain ARP6, stronger effect = lower value
[17] = S. cerevisiae deletion strains, locus YLR262C, strain YPT6, stronger effect = lower value
[18] = S. cerevisiae deletion strains, locus YML094W, strain GIM5, stronger effect = lower value
[19] = S. cerevisiae deletion strains, locus YMR219W, strain ESC1, stronger effect = lower value
[20] = S. cerevisiae deletion strains, locus YMR263W, strain SAP30, stronger effect = lower value
[21] = S. cerevisiae deletion strains, locus YNL298W, strain CLA4 (second series), stronger effect = lower value
[22] = S. cerevisiae deletion strains, locus YNR030W, strain Alg12, stronger effect = lower value
[23] = S. cerevisiae deletion strains, locus YPL055C, strain LGE1, stronger effect = lower value
[24] = S. cerevisiae deletion strains, locus YPL241C, strain CIN2, stronger effect = lower value
[25] = S. cerevisiae deletion strains, locus YPR135W, strain CTF4, stronger effect = lower value
[26] = S. cerevisiae strains, strain wild type, stronger effect = lower value

Measured: normalized growth

CCS(=O)(=O)Nc1cccc(C(=C2CCCCC2)c2cnc[nH]2)c1
inactive: [1] 0.982 | S. cerevisiae deletion strains, locus YAL040C, strain CLN3, stronger effect = lower value 1 | [2] 1.02 | S. cerevisiae deletion strains, locus YDR363W, strain ESC2, stronger effect = lower value 0.974 | S. cerevisiae deletion strains, locus YER002W, strain NOP16, stronger effect = lower value 1.04 | S. cerevisiae deletion strains, locus YGR229C, strain SMI1, stronger effect = lower value 1 | [3] 1.03 | S. cerevisiae deletion strains, locus YNL175C, strain NOP13, stronger effect = lower value 1 | S. cerevisiae deletion strains, locus YNL197C, strain WHI3, stronger effect = lower value 1 | S. cerevisiae deletion strains, locus YNL224C, strain SQS1, stronger effect = lower value 1.01 | [4] 0.994 | S. cerevisiae deletion strains, locus YOR083W, strain WHI5 (second series), stronger effect = lower value 1.02

Cc1cc(NS(=O)(=O)c2ccc(NS(=O)(=O)c3cc(C)c(Cl)cc3C)cc2)no1
inactive: [1] 0.991 | [5] 0.994 | [6] 1 | [7] 0.968 | [2] 1.07 | [8] 0.984 | [9] 1.01 | [10] 1.08 | [11] 0.982 | [12] 1.04 | [13] 1.01 | [14] 1 | [15] 0.979 | [16] 0.947 | [17] 1.09 | [18] 0.971 | [19] 0.99 | [20] 1.02 | S. cerevisiae deletion strains, locus YNL128W, strain TEP1, stronger effect = lower value 0.981 | [3] 1.01 | [21] 0.979 | [4] 0.99 | [22] 1.01 | S. cerevisiae deletion strains, locus YOL006C, strain TOP1, stronger effect = lower value 0.985 | [23] 1.04 | [24] 0.985 | [25] 1.09 | [26] 0.974

Cn1nccc1NS(=O)(=O)c1cccc(Cl)c1
inactive: [1] 1.01 | [5] 1.01 | S. cerevisiae deletion strains, locus YCL061C, strain MRC1, stronger effect = lower value 1.02 | [6] 1 | [7] 0.969 | [2] 1.04 | [8] 1.01 | [9] 1.02 | [10] 1.07 | [11] 1.01 | [12] 1.03 | [13] 1.02 | [14] 0.98 | [15] 1.04 | [16] 0.984 | [17] 1.07 | [18] 0.972 | [19] 0.998 | [20] 1.03 | S. cerevisiae deletion strains, locus YMR307W, strain GAS1, stronger effect = lower value 0.957 | [3] 1.01 | [21] 1.03 | [4] 1 | [22] 0.995 | [23] 1 | [24] 0.975 | [25] 1.08 | [26] 1.01

Cc1ccc(S(=O)(=O)Nc2ccc(Oc3ccc(F)cc3)cc2)cc1
active: [10] 0.767 | S. cerevisiae deletion strains, locus YLR113W, strain HOG1, stronger effect = lower value 0.739 | S. cerevisiae deletion strains, locus YPL256C, strain CLN2, stronger effect = lower value 0.815
inactive: S. cerevisiae deletion strains, locus YAR019C, strain CDC15, stronger effect = lower value 0.98 | S. cerevisiae deletion strains, locus YBL105C, strain PKC1, stronger effect = lower value 0.977 | S. cerevisiae deletion strains, locus YBR135W, strain CKS1, stronger effect = lower value 0.983 | S. cerevisiae deletion strains, locus YBR136W, strain MEC1, stronger effect = lower value 0.985 | S. cerevisiae deletion strains, locus YBR160W, strain CDC28, stronger effect = lower value 0.976 | S. cerevisiae deletion strains, locus YDL017W, strain CDC7, stronger effect = lower value 0.985 | S. cerevisiae deletion strains, locus YDL028C, strain MPS1, stronger effect = lower value 0.987 | [6] 0.982 | S. cerevisiae deletion strains, locus YDL108W, strain KIN28, stronger effect = lower value 0.977 | S. cerevisiae deletion strains, locus YDL132W, strain cdc53, stronger effect = lower value 0.974 | S. cerevisiae deletion strains, locus YDL214C, strain PRR2, stronger effect = lower value 0.907 | S. cerevisiae deletion strains, locus YDR052C, strain DBF4, stronger effect = lower value 0.979 | S. cerevisiae deletion strains, locus YDR054C, strain cdc34, stronger effect = lower value 0.975 | S. cerevisiae deletion strains, locus YDR226W, strain ADK1, stronger effect = lower value 0.983 | S. cerevisiae deletion strains, locus YDR477W, strain SNF1, stronger effect = lower value 0.927 | S. cerevisiae deletion strains, locus YER123W, strain YCK3, stronger effect = lower value 0.866 | S. cerevisiae deletion strains, locus YER133W, strain GLC7, stronger effect = lower value 0.93 | S. cerevisiae deletion strains, locus YFL009W, strain cdc4, stronger effect = lower value 0.983 | S. cerevisiae deletion strains, locus YFL029C, strain CAK1, stronger effect = lower value 0.977 | S. cerevisiae deletion strains, locus YFR003C, strain YPI1, stronger effect = lower value 0.979 | S. cerevisiae deletion strains, locus YFR019W, strain FAB1, stronger effect = lower value 0.95 | S. cerevisiae deletion strains, locus YFR028C, strain CDC14, stronger effect = lower value 0.972 | S. cerevisiae deletion strains, locus YGR040W, strain KSS1, stronger effect = lower value 0.915 | S. cerevisiae deletion strains, locus YGR052W, strain FMP48, stronger effect = lower value 0.91 | S. cerevisiae deletion strains, locus YGR092W, strain DBF2, stronger effect = lower value 0.839 | S. cerevisiae deletion strains, locus YHR079C, strain IRE1, stronger effect = lower value 0.876 | S. cerevisiae deletion strains, locus YHR082C, strain KSP1, stronger effect = lower value 0.895 | S. cerevisiae deletion strains, locus YHR205W, strain SCH9, stronger effect = lower value 0.926 | S. cerevisiae deletion strains, locus YIL147C, strain SLN1, stronger effect = lower value 0.992 | S. cerevisiae deletion strains, locus YJL095W, strain BCK1, stronger effect = lower value 0.9 | S. cerevisiae deletion strains, locus YJL128C, strain PBS2, stronger effect = lower value 0.946 | S. cerevisiae deletion strains, locus YJL157C, strain FAR1, stronger effect = lower value 0.908 | S. cerevisiae deletion strains, locus YJR016C, strain ILV3, stronger effect = lower value 0.981 | S. cerevisiae deletion strains, locus YJR066W, strain TOR1 (second series), stronger effect = lower value 0.892 | S. cerevisiae deletion strains, locus YJR066W, strain TOR1, stronger effect = lower value 0.968 | S. cerevisiae deletion strains, locus YKL048C, strain ELM1, stronger effect = lower value 0.934 | S. cerevisiae deletion strains, locus YKL067W, strain YNK1, stronger effect = lower value 0.905 | S. cerevisiae deletion strains, locus YKL101W, strain HSL1, stronger effect = lower value 0.887 | S. cerevisiae deletion strains, locus YKL193C, strain SDS22, stronger effect = lower value 0.978 | S. cerevisiae deletion strains, locus YKL203C, strain TOR2, stronger effect = lower value 0.979 | S. cerevisiae deletion strains, locus YLR133W, strain CKI1, stronger effect = lower value 0.916 | S. cerevisiae deletion strains, locus YLR403W, strain SFP1, stronger effect = lower value 0.914 | S. cerevisiae deletion strains, locus YML070W, strain DAK1, stronger effect = lower value 0.868 | S. cerevisiae deletion strains, locus YMR001C, strain CDC5, stronger effect = lower value 0.986 | S. cerevisiae deletion strains, locus YMR205C, strain PFK2 (second series), stronger effect = lower value 0.918 | S. cerevisiae deletion strains, locus YMR277W, strain FCP1, stronger effect = lower value 0.985 | S. cerevisiae deletion strains, locus YNL006W, strain LST8, stronger effect = lower value 0.996 | S. cerevisiae deletion strains, locus YNL020C, strain ARK1, stronger effect = lower value 0.898 | S. cerevisiae deletion strains, locus YNL161W, strain CBK1, stronger effect = lower value 0.978 | S. cerevisiae deletion strains, locus YNL183C, strain NPR1, stronger effect = lower value 0.836 | S. cerevisiae deletion strains, locus YNL207W, strain RIO2, stronger effect = lower value 0.985 | S. cerevisiae deletion strains, locus YNL222W, strain SSU72, stronger effect = lower value 0.969 | S. cerevisiae deletion strains, locus YNL307C, strain MCK1 (second series), stronger effect = lower value 0.873 | S. cerevisiae deletion strains, locus YOL078W, strain AVO1, stronger effect = lower value 0.978 | S. cerevisiae deletion strains, locus YOL136C, strain PFK27, stronger effect = lower value 0.88 | S. cerevisiae deletion strains, locus YOR061W, strain CKA2, stronger effect = lower value 0.898 | S. cerevisiae deletion strains, locus YOR119C, strain RIO1, stronger effect = lower value 0.981 | S. cerevisiae deletion strains, locus YOR231W, strain MKK1, stronger effect = lower value 0.849 | S. cerevisiae deletion strains, locus YOR329C, strain SCD5, stronger effect = lower value 0.983 | S. cerevisiae deletion strains, locus YPL031C, strain PHO85, stronger effect = lower value 0.913 | S. cerevisiae deletion strains, locus YPL153C, strain RAD53, stronger effect = lower value 0.862 | S. cerevisiae deletion strains, locus YPL204W, strain HRR25, stronger effect = lower value 0.896 | S. cerevisiae deletion strains, locus YPL209C, strain IPL1, stronger effect = lower value 0.979 | S. cerevisiae deletion strains, locus YPR025C, strain CCL1, stronger effect = lower value 0.984 | S. cerevisiae deletion strains, locus YPR106W, strain ISR1, stronger effect = lower value 0.965 | S. cerevisiae deletion strains, locus YPR111W, strain DBF20, stronger effect = lower value 0.953 | S. cerevisiae deletion strains, strain NNK1, stronger effect = lower value 0.969 | S. cerevisiae deletion strains, strain TSCII, stronger effect = lower value 0.98

O=c1c2cc(NS(=O)(=O)c3ccc(Cl)cc3)ccc2oc2ncccc12
inactive: [1] 0.979 | [5] 1.02 | [6] 0.988 | [7] 1 | [2] 0.961 | [8] 1.04 | [9] 0.979 | [10] 0.998 | [11] 1.06 | [12] 0.976 | [13] 1.03 | [14] 1.03 | [15] 1.02 | [16] 1.04 | [17] 1.07 | [18] 1.08 | [19] 1.02 | [20] 0.991 | [3] 0.993 | [21] 0.997 | [4] 0.994 | [22] 1.02 | [23] 1.04 | [24] 1.01 | [25] 0.984
